Molecules are shown by their SMILES. About 83,000 compounds went through this panel and 20% of them were active in at least one assay; those are over-represented in the sample as a whole.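 Negative percent growth values reflect cell death: -40 means 40% of the cells present at the start died, and -100 means all died.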 A number with no mark means an inactive call. Active and inactive are the calls of the source. Rule for the calls: active = growth percent below 10; inactive = the rest.

The values below come from PubChem BioAssay (NCI).

Assay in all cases: NCI-60 one-dose screen, 48 h (100 = growth as untreated, 0 = no growth, -100 = all killed)
Conditions in all cases: 10 µM unless noted

Assay [1] relates to SR leukemia.
For assay [2], the system named is OVCAR-8 ovarian.
Assay [3] deals with OVCAR-5 ovarian.
The test system of assay [4] is OVCAR-4 ovarian.
Assay [5] concerns SK-OV-3 ovarian.
In assay [6] the test system is IGROV1 ovarian.
In assay [7] the test system is OVCAR-3 ovarian.
In assay [8] the test system is HS 578T breast.
Assay [9] has as its system NCI/ADR-RES ovarian.
Assay [10] has as its system T-47D breast.
Assay [11] concerns MDA-MB-435 melanoma.
Assay [12] concerns SW-620 colon.
Assay [13] concerns MCF7 breast.
Assay [14] deals with HCT-116 colon.
The subject of assay [15] is HCC-2998 colon.
Assay [16] deals with KM12 colon.
The test system of assay [17] is BT-549 breast.
Assay [18] concerns RPMI-8226 leukemia.

As for `COc1cc(-c2nn(C(C)(C)C)cc2-c2ccnc(NCCCNS(=O)(=O)c3ccc(Cl)cc3)n2)ccc1Cl`, the growth in [1] is 37.7%; in assay [2], 73.3%; in assay [3] it was 79.5%; in assay [4], 39.2%; in assay [5] it was 93.9%; in assay [6], 50.8%. Further, the growth in assay [7] is 73.5%; in [8] it was 70.5%; in assay [9] it was 67%; in assay [10], 64.2%; in [11] it was 72.2%; in assay [12], 91.1%. Also, the growth in assay [13] is 52.2%; in assay [14] it was 39%; in assay [15] it was 108%; in [16], 68.8%.
Take `N#Cc1cccc(/C(N)=N/C(N)=N/c2nc3ccccc3s2)c1`: the growth was 26.2% in assay [1]; 62.3% in assay [3]; 91.7% in assay [4]; 41.6% in assay [5]; 36.6% in assay [6]; 23% in assay [8]. Also, the growth in [9] is 14.3%; in assay [10], 34.1%; in assay [17], 49.3%; in assay [11], -39% (active); in assay [12] it was 22.9%; in assay [13], 23.1%. For the same compound, the growth in assay [14] was 24%; in assay [15] it was 55.7%; in assay [16] it was 24.6%.
Turning to `O=S(=O)(Nc1cccc2ccccc12)c1ccc(-c2cnc(C3CC3)o2)cc1`, the growth in assay [1] was 21.2%; in [2], 28.5%; in assay [3], 42.6%; in [4] it was 64.1%; in assay [5], 71.3%; in assay [6], 23.4%. The growth in assay [7] is 7.12% (active); in assay [8], 39.1%; in assay [9], 7.22% (active); in assay [10], 62.4%; in [17], 21.3%; in assay [11], -39.9% (active). Also, the growth in assay [12] is 24.6%; in assay [13] it was 22%; in assay [14] it was 12.4%; in [15], 21.3%; in [16], 10.7%.
For `CCN1CCN(C(=O)[C@]23CCC(C)(C)C[C@H]2C2=CC[C@@H]4[C@@]5(C)Cc6c([nH]c7ccccc67)C(C)(C)[C@@H]5CC[C@@]4(C)[C@]2(C)CC3)CC1`, the growth in [18] is 84.9%; in [2] it was 91.8%; in assay [3] it was 80.1%; in assay [4], 99.7%; in assay [5] it was 106%; in assay [6] it was 88.7%. The growth in assay [7] was 106%; in assay [8], 87.1%; in [9], 87%; in [10] it was 72.6%; in [17], 101%; in assay [11], 91.4%. In addition, the growth in [12] was 98.1%; in [13], 78.1%; in [14] it was 77.7%; in assay [15] it was 106%; in [16], 86.2%.
As to `O=S(=O)(Nc1ccc2c(c1)OCO2)c1ccc(-c2cnc(C3CC3)o2)cc1`, the growth in assay [1] was 26.6%; in assay [2] it was 46.8%; in [3] it was 60.7%; in assay [4] it was 36.3%; in assay [5], 62.1%; in assay [6], 40.6%. For the same compound, the growth is 7.46% (active) in assay [7]; 45.5% in assay [8]; 16.6% in [9]; 31.7% in [10]; 42.1% in [17]; 0.417% (active) in assay [11]. The growth was 21.2% in assay [12]; 22.3% in [13]; 19.9% in assay [14]; 73.5% in assay [15]; 23.1% in assay [16].
In the case of `c1cn2c(ccc3nc(-c4cn[nH]c4)c4c(c32)CCCC4)n1`, the growth in assay [18] is 80.7%; in assay [2], 57.1%; in assay [3] it was 99.4%; in [4], 77.9%; in assay [5], -10.1% (active); in assay [6] it was 45.3%. The growth in [8] was 31.5%; in [9] it was 77.3%; in assay [10], 45.4%; in [17], 53.1%; in assay [11], 34.9%; in assay [12], 61.2%. The growth in [13] is 60.9%; in [14] it was 48.7%; in assay [15], 87.2%; in assay [16] it was 74.9%.
Take `C=CCn1c(SCC(=O)Nc2ccc(C(=O)/C=C/c3cccc([N+](=O)[O-])c3)cc2)nnc1-c1c[nH]c2ccccc12`: the growth in [18] is 11.9%; in assay [2], 90.4%; in assay [3], 96.8%; in assay [4], 74.9%; in assay [5], 106%; in assay [6] it was 82.7%. For the same compound, the growth was 99.8% in assay [7]; 102% in [8]; 101% in assay [9]; 59.8% in [10]; 117% in assay [17]; 98.4% in assay [11]. Further, the growth was 98.7% in assay [12]; 25.4% in [13]; -32.6% (active) in [14]; 86% in assay [15]; 93.4% in assay [16].
In the case of `COc1cc(-c2nc(SCCC(C)C)nc(NNC(=O)c3ccncc3)c2C#N)cc(OC)c1OC`, the growth in assay [1] is 105%; in [2], 70%; in assay [3], 61%; in [4] it was 90.6%; in assay [5], 31.9%; in [6] it was 2.47% (active). In addition, the growth in assay [7] was 73.5%; in assay [8], 8.27% (active); in assay [9], 74.1%; in [10], 43%; in assay [17] it was 104%; in assay [11] it was 90.1%. The growth in [12] is 110%; in assay [13] it was 74.7%; in assay [14], 84.5%; in assay [15], 92.1%; in assay [16] it was 86.5%.
For the compound `NC(=O)c1cccc(-n2ccc3cc(NC(=O)Nc4ccc(N5CCOCC5)c(C(F)(F)F)c4)ccc32)n1`, the growth in assay [1] is -23.5% (active); in assay [2], 11.6%; in [3], 28%; in [4], 3.71% (active); in [5] it was 19.8%; in assay [6], 13.8%. Also, the growth in assay [7] is 7.68% (active); in [8] it was -21.8% (active); in assay [9], 15.9%; in assay [10] it was 1.29% (active); in assay [17], -14.8% (active); in [11], 10.5%. For the same compound, the growth in assay [12] is 4.98% (active); in [13], 8.81% (active); in assay [14], 0.168% (active); in assay [15], 31.3%; in [16], -15.7% (active).
